From PubChem
NSD2 HMT inh: NSD2 histone methyltransferase inhibitors, primary screen, biochemical, AlphaScreen, single concentration, set 2 | NSD2 peptide methylation, 120 min | inhibition, % at 12.5 µM | Histone-lysine N-methyltransferase NSD2 (Homo sapiens), O96028 | 0.54% of 310,000 active | AID 743445, 2014; in the data active = inhibition above about 50%
Target sequence (O96028 whole entry, looked up): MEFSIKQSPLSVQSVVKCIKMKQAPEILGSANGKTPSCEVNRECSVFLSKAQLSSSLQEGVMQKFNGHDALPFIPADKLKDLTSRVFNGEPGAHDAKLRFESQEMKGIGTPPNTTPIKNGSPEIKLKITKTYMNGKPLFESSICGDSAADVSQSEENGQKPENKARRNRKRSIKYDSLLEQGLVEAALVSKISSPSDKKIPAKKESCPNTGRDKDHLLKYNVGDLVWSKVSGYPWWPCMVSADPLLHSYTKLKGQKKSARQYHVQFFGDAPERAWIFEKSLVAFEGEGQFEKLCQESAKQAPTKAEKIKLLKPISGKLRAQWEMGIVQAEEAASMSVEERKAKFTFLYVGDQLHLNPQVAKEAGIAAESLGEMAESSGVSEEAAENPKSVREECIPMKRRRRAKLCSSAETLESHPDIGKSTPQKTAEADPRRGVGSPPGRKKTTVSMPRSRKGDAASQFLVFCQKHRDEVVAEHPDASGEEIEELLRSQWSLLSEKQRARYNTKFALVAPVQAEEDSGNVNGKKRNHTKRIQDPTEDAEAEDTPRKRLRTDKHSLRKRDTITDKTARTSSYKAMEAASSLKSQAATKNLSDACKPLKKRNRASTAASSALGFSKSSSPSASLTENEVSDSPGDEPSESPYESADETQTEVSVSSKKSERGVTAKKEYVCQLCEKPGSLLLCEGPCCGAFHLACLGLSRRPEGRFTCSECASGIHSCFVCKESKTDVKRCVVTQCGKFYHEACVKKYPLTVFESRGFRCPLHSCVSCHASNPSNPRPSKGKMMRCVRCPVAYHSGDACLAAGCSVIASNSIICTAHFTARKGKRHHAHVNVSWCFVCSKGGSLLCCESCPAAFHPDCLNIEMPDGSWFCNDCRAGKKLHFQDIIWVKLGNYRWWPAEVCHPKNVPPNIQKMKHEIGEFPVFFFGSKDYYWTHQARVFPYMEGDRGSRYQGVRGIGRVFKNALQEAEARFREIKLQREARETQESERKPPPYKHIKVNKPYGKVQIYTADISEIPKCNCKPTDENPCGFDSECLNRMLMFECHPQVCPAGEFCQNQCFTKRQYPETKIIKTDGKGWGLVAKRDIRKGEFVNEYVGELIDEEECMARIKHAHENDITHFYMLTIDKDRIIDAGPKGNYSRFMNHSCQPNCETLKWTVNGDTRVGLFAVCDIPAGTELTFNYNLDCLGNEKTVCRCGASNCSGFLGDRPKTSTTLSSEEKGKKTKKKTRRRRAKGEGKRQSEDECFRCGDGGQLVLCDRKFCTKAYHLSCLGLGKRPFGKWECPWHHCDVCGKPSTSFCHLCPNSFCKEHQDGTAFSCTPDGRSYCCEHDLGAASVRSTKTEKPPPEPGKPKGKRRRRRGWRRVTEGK
MITF TRPM1 inh: inhibitors of MITF-dependent TRPM1 promoter reporter, primary screen, cell-based, SK-MEL-5, single point, luciferase. inhibition, % at 12.5 µM. 0.83% of 330,000 active. SK-MEL-5 TRPM1 promoter luciferase, 24 h. AID 488899, 2010;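 active = mean inhibition across replicates of 60% or more, whatever share of single replicates reaches that level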
PfHsp90 yeast 2: growth inhibition of PfHsp90-expressing yeast, primary screen, antimalarial PfHsp90 inhibitor project, S. cerevisiae, BacTiter-Glo luminescence, single point, set 2 | BacTiter-Glo ATP, 48 h; yeast lacking PDR1 and PDR3 efflux regulators | inhibition, % at 9.4 µM | 0.32% of 310,000 active | AID 504621, 2011;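 active = every replicate shows inhibition above about 80%, whatever the replicate mean, limit read from the data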;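 note: 0% = DMSO neutral controls and 100% = 20 µM radicicol positive controls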
Wnt bcat act: Wnt/beta-catenin pathway activators, primary screen, cell-based, plate reader, single point; activation, % at 9.35 µM; Wnt/beta-catenin reporter cell assay, activator; 1.2% of 300,000 active; AID 743398, 2014; in the data active = activation above about 30%, passing the limit was not always enough;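 note: 0% = neutral control wells and 100% = positive control wells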
MITF TRPM1 HTS: activators of MITF-driven TRPM1 promoter reporter, primary screen, cell-based, SK-MEL-5, luciferase, single point | SK-MEL-5 TRPM1-promoter luciferase, 24 h; % of positive control, neutral wells = 0 | activation, % at 12.5 µM | 0.75% of 300,000 active;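 active = mean activation of at least 80% with every replicate also reaching 80%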;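 note: 0% = neutral control wells and 100% = parthenolide positive control wells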
Glyco luc inh: increase of ERlucT glycosylation luciferase signal, primary screen, N-linked glycosylation inhibitor project, D54 ERlucT cells, luminescence, set 2. D54 ERlucT glycosylation luciferase reporter, 24 h; percent of 100 nM tunicamycin response. reporter increase, % at 12.5 µM. 0.23% of 360,000 active. AID 588692, 2011;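 active = mean luciferase reporter signal, scaled so untreated is 0 and the glycosylation-blocking control 100, at or above a set limit in every replicate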;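 note: luciferase carries N-glycosylation sites so blocking glycosylation raises the light; 0% = median of neutral control wells and 100% = median of 100 nM tunicamycin wells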
Numbers without * were called inactive. Compounds with a hit are over-represented: about 2.9% of the library has one in this group of screens.

Screening N#CC(=C1CCCC1)c1nc(-c2ccccc2O)cs1 returned NSD2 HMT inh -4, MITF TRPM1 inh -66, PfHsp90 yeast 2 -14, MITF TRPM1 HTS 68 and Glyco luc inh -4.
Cc1cc(C)n(C(=O)CNC(=O)/C=C/c2ccccc2)n1 was read as NSD2 HMT inh 6, MITF TRPM1 inh 4, PfHsp90 yeast 2 -1, Wnt bcat act -2, MITF TRPM1 HTS 0 and Glyco luc inh 0.
COc1ccc(N=Cc2nc(-c3ccccc3)oc2OC(=O)c2ccccc2)cc1 was read as NSD2 HMT inh 2, MITF TRPM1 inh 14, PfHsp90 yeast 2 3, Wnt bcat act 54*, MITF TRPM1 HTS -11 and Glyco luc inh -5.
Screening COc1ccc(Oc2ccc(/C=N/NC(=O)c3cccnc3)cc2[N+](=O)[O-])cc1 returned NSD2 HMT inh -2, MITF TRPM1 inh 9, PfHsp90 yeast 2 27, Wnt bcat act -2, MITF TRPM1 HTS -8 and Glyco luc inh 5.
`CC1CC(C)C[N+](=C2C=C(N3CCCC3)CC(C)(C)C2)C1` (stereo unspecified) gave NSD2 HMT inh -3, MITF TRPM1 inh 70*, PfHsp90 yeast 2 -17, Wnt bcat act -1, MITF TRPM1 HTS -70 and Glyco luc inh 1.
Screening CC(=O)Nc1c(-c2ccc3ccccc3c2)nc2ccccn12 returned NSD2 HMT inh -1, MITF TRPM1 inh -77, PfHsp90 yeast 2 6, Wnt bcat act 23, MITF TRPM1 HTS 82* and Glyco luc inh -5.
CCc1ccc(NCc2nc3ccccc3c(=O)[nH]2)cc1 was read as MITF TRPM1 inh -18, PfHsp90 yeast 2 24, Wnt bcat act 35*, MITF TRPM1 HTS 21 and Glyco luc inh -4.
Screening COc1cc2c(cc1OC)C(c1ccccc1)N(C(=O)CCl)CC2 (stereo unspecified) returned NSD2 HMT inh -4, MITF TRPM1 inh 93*, PfHsp90 yeast 2 18, Wnt bcat act 3, MITF TRPM1 HTS -92 and Glyco luc inh 19.
Cn1nnc2cc(C(=O)Nc3ccc4ccccc4c3)ccc21 was read as NSD2 HMT inh -1, MITF TRPM1 inh -80, PfHsp90 yeast 2 -15, Wnt bcat act 56*, MITF TRPM1 HTS inconclusive and Glyco luc inh -2.
O=C(Sc1cccc2cccnc12)c1ccccc1Br was read as NSD2 HMT inh 19, MITF TRPM1 inh 85*, PfHsp90 yeast 2 16, Wnt bcat act 4, MITF TRPM1 HTS -84 and Glyco luc inh -13.
For CCn1c(SCC(=O)NN=Cc2cccc(OCc3ccccc3)c2)nnc1-c1ccc(OC)c(OC)c1 the results were NSD2 HMT inh 4.
`Cc1nc2nc(-c3ccc(Cl)cc3)cn2nc1C` gave NSD2 HMT inh -1, MITF TRPM1 inh 3, PfHsp90 yeast 2 13, MITF TRPM1 HTS -4 and Glyco luc inh -14.
CC(Oc1ccc(Cl)cc1Cl)c1nc(-c2ccccn2)no1 (stereo unspecified) was read as NSD2 HMT inh -3, MITF TRPM1 inh -136, PfHsp90 yeast 2 -2, MITF TRPM1 HTS 131* and Glyco luc inh 0.
`CCC(C)N(C(=O)c1ccc(CNC(=O)c2cccc(Br)c2)cc1)C(C)CC` (stereo unspecified) gave NSD2 HMT inh 1.
`O=C(c1cccc(NS(=O)(=O)c2cccc(F)c2)c1)N1CCCC1` gave NSD2 HMT inh -2, MITF TRPM1 inh -5, PfHsp90 yeast 2 -7, Wnt bcat act -2, MITF TRPM1 HTS 5 and Glyco luc inh 0.
`CCc1ccc(NC(=O)c2nc(S(=O)(=O)Cc3ccccc3)ncc2Cl)cc1` gave NSD2 HMT inh 0, MITF TRPM1 inh 92*, PfHsp90 yeast 2 99*, Wnt bcat act -5, MITF TRPM1 HTS -93 and Glyco luc inh -10.
For Cc1cccc(Nc2nnc(SCC(=O)NCC3CCCO3)s2)c1 (stereo unspecified) the results were NSD2 HMT inh -1, MITF TRPM1 inh 1, PfHsp90 yeast 2 20, Wnt bcat act 5, MITF TRPM1 HTS -1 and Glyco luc inh -1.
For O=C(NOC(=O)c1ccccc1)c1ccccc1 the results were NSD2 HMT inh -3, MITF TRPM1 inh 7, PfHsp90 yeast 2 -68, Wnt bcat act 0 and Glyco luc inh 1.
Screening O=S(=O)(NC1CC2CCC1C2)c1ccc(Br)cc1 (stereo unspecified) returned NSD2 HMT inh -3, MITF TRPM1 inh -14, PfHsp90 yeast 2 108*, Wnt bcat act -1 and Glyco luc inh 2.
For Cc1cc(Br)ccc1OCCCCNCCO the results were NSD2 HMT inh 6, MITF TRPM1 inh -19, MITF TRPM1 HTS 17 and Glyco luc inh 1.
`COc1ccc(N2C(=O)CC(C)(C)CC2=O)cc1OC` gave NSD2 HMT inh -1, MITF TRPM1 inh -2, PfHsp90 yeast 2 2, Wnt bcat act -1, MITF TRPM1 HTS 1 and Glyco luc inh 0.
For Cc1ccccc1NC(=O)CSc1nnc(-c2cc(-c3ccccc3)n[nH]2)n1N the results were NSD2 HMT inh -1.
`O=C1CC(c2ccc3c(c2)OCCO3)Oc2ccccc21` (stereo unspecified) gave NSD2 HMT inh -4, MITF TRPM1 inh -99, PfHsp90 yeast 2 -10, Wnt bcat act inconclusive, MITF TRPM1 HTS 104* and Glyco luc inh -4.
Screening CCOC(=O)c1cccc(N/C=C/C(=O)c2ccc(OC)c(OC)c2)c1 returned NSD2 HMT inh 1, MITF TRPM1 inh -29, PfHsp90 yeast 2 14, MITF TRPM1 HTS 25 and Glyco luc inh -2.
`NC(=O)C1CCN(C(=O)CN2C(=O)c3ccccc3S2(=O)=O)CC1` gave NSD2 HMT inh -3, MITF TRPM1 inh 5, MITF TRPM1 HTS -5 and Glyco luc inh 2.
O=c1oc(CCCO)cc2ccc(Br)cc12 was read as MITF TRPM1 inh -7, PfHsp90 yeast 2 -19, Wnt bcat act -1, MITF TRPM1 HTS 8 and Glyco luc inh 0.
For Cc1nc2ccccc2n1-c1nc(-c2ccco2)cc(C(F)(F)F)n1 the results were NSD2 HMT inh -6, MITF TRPM1 inh 76*, PfHsp90 yeast 2 -5, MITF TRPM1 HTS -75 and Glyco luc inh -5.
For CCCCc1c(-c2ccccc2OC)ncn1Cc1ccc(Br)cc1 the results were Wnt bcat act -1.
For CCOc1ccc(C=NNc2ccc(S(=O)(=O)Nc3ccccc3C(=O)O)cc2[N+](=O)[O-])cc1 the results were NSD2 HMT inh -1, MITF TRPM1 inh 8, PfHsp90 yeast 2 -31, Wnt bcat act 37*, MITF TRPM1 HTS -8 and Glyco luc inh -3.
Cc1cc(S(=O)(=O)NC(=O)[C@H]2O[C@@H](n3ccc(=O)[nH]c3=O)[C@H](O)[C@@H]2O)ccc1Br was read as Wnt bcat act -9.
`CCN1CCN(C(=O)c2ccc(-c3nc4ccccc4s3)s2)CC1` gave NSD2 HMT inh 11, MITF TRPM1 inh -28, PfHsp90 yeast 2 -2, Wnt bcat act 49*, MITF TRPM1 HTS 31 and Glyco luc inh -5.
